Test results from PubChem BioAssay AID1671202 (University of Kansas High Throughput Screening Laboratory, 2021).
Values joined by “and” are separate entries in the source; they are usually repeats but may differ in a detail not shown here. Equal entries are not always repeated. Screen size: about 190,000 compounds; about 6,900 (3.6%) were called active. Rule as the data show it: active = inhibition above about 50%; inactive = the rest. The list comes from a sample in which actives are over-represented; it also holds similar structures and randomly drawn compounds.

Molecular target: Huntingtin (Homo sapiens) (UniProt P42858)
Experiment: mutant huntingtin-calmodulin interaction inhibitors – biochemical, AlphaScreen, primary screen (AID 1671202);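 also: 0% = both proteins with DMSO and 100% = one protein alone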
Conditions: AlphaScreen His-mHTT/GST-CaM binding, luminescence; at 15 µM, stronger effect = higher value

Huntingtin (Homo sapiens), sequence (P42858 whole entry, looked up, stated change not applied): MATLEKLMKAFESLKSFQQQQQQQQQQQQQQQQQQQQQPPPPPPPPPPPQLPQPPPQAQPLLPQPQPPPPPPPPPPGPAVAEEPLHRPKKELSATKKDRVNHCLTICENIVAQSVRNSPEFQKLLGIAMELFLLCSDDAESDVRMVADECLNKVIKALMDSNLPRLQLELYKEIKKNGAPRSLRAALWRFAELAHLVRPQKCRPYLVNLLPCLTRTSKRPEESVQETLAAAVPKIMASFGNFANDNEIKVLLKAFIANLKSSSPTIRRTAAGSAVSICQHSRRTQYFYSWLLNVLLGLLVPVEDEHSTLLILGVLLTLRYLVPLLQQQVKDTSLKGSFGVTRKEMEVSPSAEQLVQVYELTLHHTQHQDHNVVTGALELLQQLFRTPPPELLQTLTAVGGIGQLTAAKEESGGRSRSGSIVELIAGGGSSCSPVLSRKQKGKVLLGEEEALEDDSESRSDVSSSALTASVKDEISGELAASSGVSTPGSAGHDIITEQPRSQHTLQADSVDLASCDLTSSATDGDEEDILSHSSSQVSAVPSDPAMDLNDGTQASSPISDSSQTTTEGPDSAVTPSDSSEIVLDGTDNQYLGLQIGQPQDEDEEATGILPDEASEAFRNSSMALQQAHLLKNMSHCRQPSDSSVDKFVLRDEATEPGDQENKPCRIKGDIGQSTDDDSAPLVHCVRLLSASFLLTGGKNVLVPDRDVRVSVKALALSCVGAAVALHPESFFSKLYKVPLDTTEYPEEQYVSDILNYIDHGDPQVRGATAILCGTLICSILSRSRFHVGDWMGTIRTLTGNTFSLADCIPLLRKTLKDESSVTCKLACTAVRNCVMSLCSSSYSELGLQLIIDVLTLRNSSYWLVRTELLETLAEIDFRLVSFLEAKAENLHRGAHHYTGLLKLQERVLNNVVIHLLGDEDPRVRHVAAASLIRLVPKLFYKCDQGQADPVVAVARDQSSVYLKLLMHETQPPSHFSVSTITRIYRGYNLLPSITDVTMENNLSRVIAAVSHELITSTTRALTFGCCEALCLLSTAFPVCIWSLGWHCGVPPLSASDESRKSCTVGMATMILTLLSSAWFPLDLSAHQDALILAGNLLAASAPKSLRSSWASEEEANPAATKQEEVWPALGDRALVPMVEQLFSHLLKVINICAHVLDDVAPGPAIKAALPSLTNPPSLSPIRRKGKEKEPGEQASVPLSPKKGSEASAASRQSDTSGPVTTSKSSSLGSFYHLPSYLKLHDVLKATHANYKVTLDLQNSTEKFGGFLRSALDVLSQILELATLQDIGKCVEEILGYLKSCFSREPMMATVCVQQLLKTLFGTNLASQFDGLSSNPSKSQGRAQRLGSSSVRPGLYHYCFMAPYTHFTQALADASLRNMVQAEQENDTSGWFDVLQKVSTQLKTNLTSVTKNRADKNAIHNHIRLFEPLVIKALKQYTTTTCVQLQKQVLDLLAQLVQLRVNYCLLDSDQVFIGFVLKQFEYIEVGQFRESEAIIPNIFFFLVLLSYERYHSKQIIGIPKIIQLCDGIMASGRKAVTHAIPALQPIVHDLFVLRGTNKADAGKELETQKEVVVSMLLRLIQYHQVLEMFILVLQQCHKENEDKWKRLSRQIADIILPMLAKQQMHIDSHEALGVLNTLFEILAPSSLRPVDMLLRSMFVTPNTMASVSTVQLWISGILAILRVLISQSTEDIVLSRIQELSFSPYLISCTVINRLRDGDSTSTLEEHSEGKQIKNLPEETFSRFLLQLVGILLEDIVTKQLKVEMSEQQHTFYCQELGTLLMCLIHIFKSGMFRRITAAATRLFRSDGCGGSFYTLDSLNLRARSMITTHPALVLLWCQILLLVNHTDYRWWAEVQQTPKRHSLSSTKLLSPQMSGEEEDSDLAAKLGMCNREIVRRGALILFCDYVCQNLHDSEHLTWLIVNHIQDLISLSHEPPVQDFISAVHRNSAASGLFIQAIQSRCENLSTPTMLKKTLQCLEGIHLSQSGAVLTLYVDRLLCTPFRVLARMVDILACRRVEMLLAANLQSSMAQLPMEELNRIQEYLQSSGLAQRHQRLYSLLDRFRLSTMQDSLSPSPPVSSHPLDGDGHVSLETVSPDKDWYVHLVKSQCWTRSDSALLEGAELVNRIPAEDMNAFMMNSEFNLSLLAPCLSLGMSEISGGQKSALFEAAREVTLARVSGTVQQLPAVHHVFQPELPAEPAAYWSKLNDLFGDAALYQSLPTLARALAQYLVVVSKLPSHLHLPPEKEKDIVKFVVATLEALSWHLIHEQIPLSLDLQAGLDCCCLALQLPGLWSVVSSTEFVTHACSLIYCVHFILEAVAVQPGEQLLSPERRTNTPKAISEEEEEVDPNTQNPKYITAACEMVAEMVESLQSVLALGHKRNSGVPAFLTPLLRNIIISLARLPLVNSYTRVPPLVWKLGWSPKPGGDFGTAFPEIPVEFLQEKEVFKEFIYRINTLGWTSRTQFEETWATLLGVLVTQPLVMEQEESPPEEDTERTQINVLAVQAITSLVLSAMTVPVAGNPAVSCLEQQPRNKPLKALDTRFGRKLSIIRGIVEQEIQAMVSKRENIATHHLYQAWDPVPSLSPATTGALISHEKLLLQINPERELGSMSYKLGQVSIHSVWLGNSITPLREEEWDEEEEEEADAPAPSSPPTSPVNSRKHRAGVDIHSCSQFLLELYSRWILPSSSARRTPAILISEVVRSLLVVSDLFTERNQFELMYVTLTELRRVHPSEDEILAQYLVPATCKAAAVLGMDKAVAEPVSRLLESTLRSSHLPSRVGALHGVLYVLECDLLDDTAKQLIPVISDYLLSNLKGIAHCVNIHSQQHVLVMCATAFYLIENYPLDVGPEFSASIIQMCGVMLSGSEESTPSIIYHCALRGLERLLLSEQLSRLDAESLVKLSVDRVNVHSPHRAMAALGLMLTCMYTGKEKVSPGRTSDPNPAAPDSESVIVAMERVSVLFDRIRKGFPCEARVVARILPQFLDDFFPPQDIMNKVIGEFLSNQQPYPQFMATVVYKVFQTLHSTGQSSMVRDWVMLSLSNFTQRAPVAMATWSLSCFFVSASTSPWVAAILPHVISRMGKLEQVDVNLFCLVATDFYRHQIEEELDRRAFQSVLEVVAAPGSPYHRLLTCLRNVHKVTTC

SMILES | inhibition
O=c1cc(-c2ccccc2F)oc2ccc(Cl)cc12 | -8.7% (inactive)
Cc1ccc(-c2nc3s/c(=C\c4ccccc4)c(=O)n3n2)cc1 | 7% (inactive)
O=C1CC(c2ccccc2)=NN1c1ccc([N+](=O)[O-])cc1 | 91% (active)
CCCCC[C@H](C)N1C[C@@H](COCc2ccccc2)Oc2cc(N3CCC[C@@H]3CO)ccc2S1(=O)=O | 3.5% (inactive)
Cc1ccccc1Cc1c(C)nc2c(C(=O)NC3CCCCC3)cnn2c1C | 3% (inactive)
O=C(Nc1cc(Cl)ccc1O)c1nn2c(c1Cl)NC(c1cccs1)CC2C(F)(F)F (stereo unspecified) | 90% (active)
COC(=O)c1ccc(NC(=O)C(c2ccccc2)n2cccc2)cc1 (stereo unspecified) | 75.5% (active)
COc1ccccc1-c1nc(C2CCN(C(=O)c3ccc(Cl)cc3)CC2)no1 | 38.7% (inactive)
COCCNC(=O)NCCn1ccnc1C | -11.5% (inactive)
CC(=O)Nc1ccc(N/C=C(\C#N)c2nc(-c3ccccc3)cs2)cc1 | 4% (inactive)
Oc1c(C(Nc2ccccn2)c2cccnc2)ccc2cccnc12 (stereo unspecified) | 100% (active)
C=CCn1c(=O)c2cnc(-c3ccc(Cl)cc3)nc2n(C)c1=O | -3.7% (inactive)
COc1ccc([N+](=O)[O-])cc1NC(=O)CC(C)C | -0.3% (inactive)
Cc1ccc2c(c1)OCC(=O)N2Cc1nc(-c2ccc(C)c(C)c2)no1 | -15.9% (inactive)
COc1ccc(N2CCN(C(=O)CSCc3ccccc3)CC2)cc1 | 20.7% (inactive)
Cc1ccc(C(=O)N2CCC(CCNS(=O)(=O)c3ccccc3F)CC2)cc1 | 39.1% (inactive)
COc1ccc(CNc2nccs2)cc1 | 5.7% (inactive)
CCN(c1ccc(F)cc1)S(=O)(=O)c1ccc2[nH]cc(C(=O)NCCN(C)C)c(=O)c2c1 | 3% (inactive)
Cc1cc(-c2nnc(NC(=O)C3CC(=O)N(c4ccc(C)c(C)c4)C3)o2)n(C)n1 (stereo unspecified) | 90.2% (active)
CC1CCCC(C)N1C(=O)c1cccc2c1-c1ccccc1C2=O (stereo unspecified) | -6% (inactive) and 2.5% (inactive)
O=C(OCc1cn([C@@H]2C[C@H](c3ccc(Cl)cc3)N(Cc3cccs3)C[C@H]2O)nn1)c1ccccc1 | 2.5% (inactive)
COc1ccc(C2C(C#N)=C(N)N(c3ccccc3[N+](=O)[O-])C3=C2C(=O)CCC3)cc1 (stereo unspecified) | 21% (inactive)
CCN1CCC2(CC1)N=C(c1ccccc1O)CC(c1ccc(C)cc1)N2 (stereo unspecified) | 51.5% (active)
c1ccc(-c2nnc(N3CCOCC3)c3ccccc23)cc1 | -4.1% (inactive)

SMILES | inhibition
Cn1nccc1C(=O)N1CCCC1c1cccc(F)c1 (stereo unspecified) | -3.94% (inactive)
CC(=O)c1nc2sc(C)c(C)c2[nH]1 | -3.74% (inactive)
CSc1cccc(NC(=O)c2ncn[nH]2)c1 | 0.6% (inactive)
COc1ccc(C(=O)Oc2ccc3c(=O)c(Oc4ccccc4OC)coc3c2)cc1 | 0.8% (inactive)
CCCn1cnnc1C1CCCCN1C(=O)c1ccncc1 (stereo unspecified) | -3.5% (inactive)
CCOc1ccc(C(=O)Nc2cc([N+](=O)[O-])ccc2C)cc1 | -0.3% (inactive)
COc1cc(CN2CCCN(C)CC2)c([N+](=O)[O-])cc1OC | -0.1% (inactive)
Cc1ccn2c(-c3csc(Nc4ccc(C(=O)O)cc4)n3)c(C)nc2c1 | -2% (inactive)
COc1cc(N2CN=c3s/c(=C\c4ccc([N+](=O)[O-])cc4)c(=O)n3C2)cc(OC)c1OC | 49% (inactive)
O=C(c1ccco1)N1CCN(c2ncnc3sc(-c4ccccc4)cc23)CC1 | 54.6% (active)
CCOc1ccc(-n2c(SCC(=O)NC3CCCCC3)nc3n[nH]c(C)c3c2=N)cc1 | 10% (inactive)
COc1ccc(C2SCCN2C(=O)c2cc3ccccc3oc2=O)cc1 (stereo unspecified) | 0% (inactive)
COc1ccc(C(=O)N2CCC(c3cc(N)on3)CC2)cc1F | 3.7% (inactive)
COc1ccccc1/C=C/CN1CCN(C)CC1 | -4.8% (inactive)
CSc1nc(SC)c2c3c(sc2n1)CSC(C)(C)C3 | 2% (inactive)
NS(=O)(=O)c1ccc(NC(=O)CSc2nc3sc4c(c3c(=O)[nH]2)CCC4)cc1 | 5% (inactive)
COc1ccc(N2C(=O)C3CCCN3C2c2cccs2)cc1 (stereo unspecified) | -7.68% (inactive)
Cc1[nH]nc(-c2ccc(S(=O)(=O)N3CCC(N4CCCCC4)CC3)s2)c1C | 7.48% (inactive)
Cc1ccc(C(=O)NC2CCN(c3ccccc3C(=O)N(C)C(C)C)CC2)cc1 | 6.6% (inactive)
O=C(c1ccco1)N1CCN(c2ccc([N+](=O)[O-])cc2)CC1 | 0.2% (inactive)
Cn1c(SCc2ccc([N+](=O)[O-])cc2)nnc1-c1cccs1 | 4% (inactive)
O=C(CN1C(=O)CCC1=O)N1CCC(Oc2nc3ccc(F)cc3s2)CC1 | -3.4% (inactive)
O=C(NC1CCCC1)C1CCNCC1 | -0.4% (inactive)
Cc1ccccc1OCC(=O)Nc1nnc(C2CC(=O)N(c3ccccc3)C2)o1 (stereo unspecified) | -0.23% (inactive)

SMILES | inhibition
C=CS(=O)(=O)N(Cc1nnn(Cc2ccccc2)c1Br)[C@H](C(=O)OC)C(C)C | -13.3% (inactive)
COc1cccc(CN2COc3ccc4c(c3C2)OC(=Cc2cccnc2)C4=O)c1 | 3.4% (inactive)
O=C(Nc1cccc(Cl)c1)C1CCN(c2nccn3nc(-c4ccccc4)cc23)CC1 | 4.34% (inactive)
Cc1ccccc1C1=N/C(=C\c2ccc(Br)cc2)C(=O)O1 | -1% (inactive)
COc1ccc(CN2CCc3nc(Nc4ccccc4)ncc3C2)c(OC)c1OC | 47.4% (inactive)
CCCn1cnc2c1c(=O)n(CC)c(=O)n2-c1ccc(C)cc1 | 0.6% (inactive)
COc1ccc(S(=O)(=O)NCCc2ccccc2)c(C)c1C | -7.6% (inactive)
Cc1cccc(NC(c2cccc(F)c2)c2ccc3ccc(C)nc3c2O)n1 (stereo unspecified) | 76% (active)
O=C(Cc1ccccc1)Nc1ccc(F)c(Cl)c1 | -11.1% (inactive)
CCN(CC)S(=O)(=O)N1CCC(C(=O)NCc2cccnc2)CC1 | -11% (inactive)
O=C(Nc1ccc(F)cc1)c1cc(S(=O)(=O)NCc2ccc(F)cc2)ccc1F | -3% (inactive)
C1=C(N2CCOCC2)/C(=C/c2nc3ccccc3[nH]2)CC1 | 67.1% (active)
O=[N+]([O-])c1ccc(C=Nc2ccc(N=Cc3ccc([N+](=O)[O-])cc3)cc2)cc1 | 4% (inactive)
CC(C)(C)[C@H]1CCSC2=NCCC[C@]2(c2ccccc2)C1 | 7% (inactive)
Cc1ccc(F)cc1NC(=O)CSc1nnc(-c2ccco2)c(-c2ccco2)n1 | 86% (active)
CCCc1ccc(OCC(O)CN2CCN(C(=O)OCC)CC2)cc1 (stereo unspecified) | 24.7% (inactive)
Cc1ccccc1NC(=O)N1CCC(c2cc(N)on2)CC1 | -11.4% (inactive)
O=C(C1c2ccccc2Oc2ccccc21)N1CCN(c2ccc([N+](=O)[O-])cc2)CC1 | -2.2% (inactive)
CCn1cc(CCNC(C)=O)c2cccnc21 | -8.1% (inactive)
O=C(Nc1ccc(N2CCOCC2)cc1)c1cccc(Br)c1 | -1.7% (inactive)
CC(C)C(=O)Nc1ccc(N2CCCN(C(=O)C3CC3)CC2)nc1 | -1% (inactive)
O=C1CCN(Cc2ccccc2)CCN1[C@H](CSc1ccccc1)c1ccccc1 | 98.8% (active)
Cc1cccc(-c2nc(CN3CCN(C(=O)C4CC4)CC3)no2)c1 | 4.1% (inactive)
O=C(NCc1ccco1)N1CCC2(CC1)Nc1ccccc1-n1cccc12 | 67.5% (active)

SMILES | inhibition
O=C(Nc1cc([N+](=O)[O-])ccc1Cl)c1ncn[nH]1 | 4% (inactive)
CC(=O)Nc1ccc(NC(=O)c2ccc(N(C)C)cc2)cc1 | 5.9% (inactive)
C[C@H]1COc2cc(N3CCSCC3)ccc2S(=O)(=O)N1 | -12% (inactive)
COc1ccccc1N1CCN(C(=O)Cc2csc(Nc3nc(C)cc(C)n3)n2)CC1 | 65% (active)
Cc1ccc2nc3sc(C(=O)N4CCN(C(=O)c5ccco5)CC4)cc3c(=O)n2c1 | 12.9% (inactive)
COc1ccc(CN2CCN(Cc3cc(OC)c(OC)c(OC)c3)CC2)cc1 | 2.6% (inactive)
CCCc1ccc(Oc2cn[nH]c2-c2ccc(OC)cc2O)cc1 | 51% (active)
O=C1NN=C(c2ccccc2)/C1=C/c1ccc(-c2ccc(Cl)cc2)o1 | 61% (active)
O=C(c1ccc2c(c1)OCO2)N1CCC(n2nc(-c3ccsc3)ccc2=O)CC1 | 98% (active)
CC(C)NC(=O)c1ccc(C(=O)NC(C)C)nc1 | 0.9% (inactive)
O=C1C(Nc2ccc(Br)cc2)=CC(=NS(=O)(=O)c2cccs2)c2ccccc21 | 80% (active)
COc1ccc(C2CC(=O)C3=C(C2)Nc2ncnn2C3c2cccc(OC)c2OC)cc1 (stereo unspecified) | 10.8% (inactive)
CC(=O)N1CCc2c(sc(NC(=O)c3cc(C)oc3C)c2C(N)=O)C1 | -3.5% (inactive)
Cc1ccc2c(c1)C(c1ccc(F)cc1)N(C(=O)c1c(F)cccc1Cl)CC(=O)N2 (stereo unspecified) | 22% (inactive)
CN(C)CCCN1C(=O)C(=O)C(=C(O)c2ccccc2)C1c1cccc(Br)c1 (stereo unspecified) | -1.6% (inactive)
Cc1ccc(C(C)C)cc1OCCN1CCCC1 | -3.2% (inactive)
COc1ccc(SC[C@H](Cc2ccccc2)N2CCN(CCc3ccccc3)CCC2=O)cc1 | 92.2% (active)
CC1=C(C(=O)Nc2ccc(Br)cn2)C(c2cccnc2)C2=C(CCCC2=O)N1 (stereo unspecified) | 1% (inactive)
O=C(Nc1ccc(N2CCN(C(=O)C3CCCC3)CC2)nc1)c1ccc(F)cc1F | 1.5% (inactive)
COc1ccc(S(=O)(=O)N=C2C=C(Br)C(=O)c3ccccc32)cc1 | 31% (inactive)
O=C(Nc1cccc(C(F)(F)F)c1)C(=O)c1c(O)[nH]c2ccccc12 | 10% (inactive)
CCN=C1SC(C(=O)Nc2ccc(Cl)cc2)CC(=O)N1CC (stereo unspecified) | 7% (inactive)
CCOc1ccc(CC(=O)N2CCCC3(C2)Nc2cccnc2NC3=NC2CCCC2)cc1 (stereo unspecified) | 11.4% (inactive)
Cc1ccccc1NS(=O)(=O)c1cc(Br)cc2c1N(C(=O)C1CC1)CC2 | 2% (inactive)
